Test results as given in PubChem BioAssay (NCATS).
Records with an inconclusive call do not appear. Active and inactive are the calls of the source. Calls come from the whole dose curve; as a rule, active = well fitted curve in the direction sought with a large enough effect; inconclusive = small, poorly fitted or top-dose-only effect, or another doubt; inactive = no such curve, though single readings can be large; an effect the other way counts as inactive or inconclusive. Non-standard residues stand in square brackets, D forms with d. Residues, ends and D or L forms follow the SMILES beside them. *: point of attachment. Sta = CC(C)C[C@H](N)[C@@H](O)CC(=O)O; Isovaleryl = CC(C)CC(=O)*

Assays:
[1] = Quantitative High-Throughput drug screen in 47 multiple myeloma cell lines against the NCATS MIPE library collection: KMM1_JCRB cell viability assay (AID 1918960); note: nearly all actives have a fitted effect of over 30% in size
Summary of the method: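 Myeloma cells, 500 per well, were exposed to MIPE 4.0 drugs by pin transfer for 48 h at 37 °C, 5% CO2. Viability was read as ATP luminescence with CellTiter-Glo, normalised to DMSO-only (100%) and medium-only (0%) wells.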

[2] = Quantitative High-Throughput drug screen in 47 multiple myeloma cell lines against the NCATS MIPE library collection: KHM11_PLB cell viability assay (AID 1918962); note: nearly all actives have a fitted effect of over 35% in size
Summary of the method: (§1)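 Myeloma cell lines, 500 cells per well, exposed to MIPE 4.0 library compounds for 48 h at 37C, 5% CO2. Viability from ATP by CellTiter-Glo luminescence; normalised to DMSO (100%) and media-only (0%) wells.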

[3] = Quantitative High-Throughput drug screen in 47 multiple myeloma cell lines against the NCATS MIPE library collection: JIM3_ECACC cell viability assay (AID 1918963; note: nearly all actives have a fitted effect of over 35% in size)
Summary of the method: as §1

[4] = Quantitative High-Throughput drug screen in 47 multiple myeloma cell lines against the NCATS MIPE library collection: INA6_PLB cell viability assay (AID 1918965; note: nearly all actives have a fitted effect of over 55% in size)
Summary of the method: as §1

[5] = Quantitative High-Throughput drug screen in 47 multiple myeloma cell lines against the NCATS MIPE library collection: JJN3_DSMZ cell viability assay (AID 1918966; note: nearly all actives have a fitted effect of over 50% in size)
Summary of the method: (§2)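 Myeloma cells (500 per well) were exposed to MIPE 4.0 compounds by pin transfer and incubated 48 hours at 37C, 5% CO2. Viability was read as ATP by CellTiter-Glo luminescence, normalised to DMSO (100%) and media-only (0%) wells.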

[6] = Quantitative High-Throughput drug screen in 47 multiple myeloma cell lines against the NCATS MIPE library collection: Karpas25_ECACC cell viability assay (AID 1918968; note: nearly all actives have a fitted effect of over 35% in size)
Summary of the method: as §2

[7] = Quantitative High-Throughput drug screen in 47 multiple myeloma cell lines against the NCATS MIPE library collection: KMS12BM_JCRB cell viability assay (AID 1918971); note: nearly all actives have a fitted effect of over 35% in size
Summary of the method: (§3)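 CellTiter-Glo luminescence (ATP) after 48 h compound exposure, 37C/5% CO2; 500 cells/well; MIPE 4.0 approved/investigational drugs pinned in; DMSO = 100%, media only = 0% viability.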

[8] = Quantitative High-Throughput drug screen in 47 multiple myeloma cell lines against the NCATS MIPE library collection: KMS12PE_JCRB cell viability assay (AID 1918972); note: nearly all actives have a fitted effect of over 30% in size
Summary of the method: as §1

[9] = Quantitative High-Throughput drug screen in 47 multiple myeloma cell lines against the NCATS MIPE library collection: KMS26_JCRB cell viability assay (AID 1918975); note: nearly all actives have a fitted effect of over 45% in size
Summary of the method: as §3

[10] = Quantitative High-Throughput drug screen in 47 multiple myeloma cell lines against the NCATS MIPE library collection: MMM1_PLB cell viability assay (AID 1918976); note: nearly all actives have a fitted effect of over 35% in size
Summary of the method: (§4)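 500 cells/well per myeloma line exposed to pinned MIPE 4.0 compounds for 48 h at 37 °C, 5% CO2. Viability read as ATP by CellTiter-Glo luminescence, normalised to DMSO-only (100%) and media-only (0%) wells.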

[11] = Quantitative High-Throughput drug screen in 47 multiple myeloma cell lines against the NCATS MIPE library collection: NCIH929_DSMZ cell viability assay (AID 1918978); note: nearly all actives have a fitted effect of over 35% in size
Summary of the method: as §4

[12] = Quantitative High-Throughput drug screen in 47 multiple myeloma cell lines against the NCATS MIPE library collection: OCIMY1_PLB cell viability assay (AID 1918979); note: nearly all actives have a fitted effect of over 35% in size
Summary of the method: as §4

[13] = Quantitative High-Throughput drug screen in 47 multiple myeloma cell lines against the NCATS MIPE library collection: Karpas417_ECACC cell viability assay (AID 1918961); details: Karpas417 myeloma viability, CellTiter-Glo ATP luminescence, 48 h; viability (% of DMSO): at 45.8 µM (top of the series)
Summary of the method: as §1

[14] = Quantitative High-Throughput drug screen in 47 multiple myeloma cell lines against the NCATS MIPE library collection: H1112_PLB cell viability assay (AID 1918967; note: nearly all actives have a fitted effect of over 30% in size)
Summary of the method: as §2

[15] = Quantitative High-Throughput drug screen in 47 multiple myeloma cell lines against the NCATS MIPE library collection: MOLP8_DSMZ cell viability assay (AID 1918977); note: nearly all actives have a fitted effect of over 45% in size
Summary of the method: as §4

[16] = Quantitative High-Throughput drug screen in 47 multiple myeloma cell lines against the NCATS MIPE library collection: MM1S_ATCC cell viability assay (AID 1918980); note: nearly all actives have a fitted effect of over 45% in size
Summary of the method: as §4

[17] = Quantitative High-Throughput drug screen in 47 multiple myeloma cell lines against the NCATS MIPE library collection: JIM1_ECACC cell viability assay (AID 1918964)
Summary of the method: as §2

[18] = Quantitative High-Throughput drug screen in 47 multiple myeloma cell lines against the NCATS MIPE library collection: KMS20_JCRB cell viability assay (AID 1918973); note: nearly all actives have a fitted effect of over 45% in size
Summary of the method: as §2

[19] = Quantitative High-Throughput drug screen in 47 multiple myeloma cell lines against the NCATS MIPE library collection: MM1R_ATCC cell viability assay (AID 1918981); note: nearly all actives have a fitted effect of over 35% in size
Summary of the method: as §4

[20] = Quantitative High-Throughput drug screen in 47 multiple myeloma cell lines against the NCATS MIPE library collection: KMS27_JCRB cell viability assay (AID 1918970); note: nearly all actives have a fitted effect of over 30% in size
Summary of the method: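 Luminescent ATP read-out (CellTiter-Glo, 5 min at room temperature) after 48 h compound exposure of 500 KMS27_JCRB cells per well; DMSO wells define full viability and media-only wells zero.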
Potency is the fitted concentration of half-maximal effect.

COC1=C(OC)C(=O)C(CCCCCCCCCCO)=C(C)C1=O
inactive: Potency [12]
active: Potency [1] 18.7 µM | Potency [2] 26.4 µM | Potency [3] 18.7 µM | Potency [4] 18.7 µM | Potency [5] 18.7 µM | Potency [6] 13.2 µM | Potency [7] 16.6 µM | Potency [8] 18.7 µM | Potency [9] 23.5 µM | Potency [10] 20.9 µM | Potency [11] 23.5 µM

O=c1c(O)c(-c2ccc(O)cc2O)oc2cc(O)cc(O)c12
active: Potency [6] 10.5 µM | Potency [7] 2.09 µM | Potency [16] 0.833 µM
inactive: Potency [1] | Potency [13] | Potency [2] | Potency [3] | Potency [14] | Potency [15] | Potency [12]

CN(C)c1ccc2nc3ccc(=[N+](C)C)cc-3sc2c1
active: Potency [1] 2.35 µM | Potency [13] 6.62 µM | Potency [2] 4.18 µM | Potency [3] 2.35 µM | Potency [17] 9.35 µM | Potency [4] 1.48 µM | Potency [5] 0.662 µM | Potency [14] 8.33 µM | Potency [6] 0.662 µM | Potency [7] 4.69 µM | Potency [8] 5.9 µM | Potency [18] 2.64 µM | Potency [9] 1.32 µM | Potency [10] 5.26 µM | Potency [15] 3.32 µM | Potency [11] 6.62 µM | Potency [12] 1.48 µM | Potency [16] 2.64 µM | Potency [19] 1.05 µM

Cc1cc(O)c2c(c1)C(=O)c1cc(O)cc(O)c1C2=O
active: Potency [6] 2.09 µM | Potency [9] 11.8 µM | Potency [10] 18.7 µM
inactive: Potency [1] | Potency [13] | Potency [17] | Potency [4] | Potency [14] | Potency [8] | Potency [18] | Potency [12]

CC(C)CC(=O)N[C@H](C(=O)N[C@H](C(=O)N[C@@H](CC(C)C)[C@@H](O)CC(=O)N[C@@H](C)C(=O)N[C@@H](CC(C)C)[C@@H](O)CC(=O)O)C(C)C)C(C)C (Isovaleryl-VV[Sta]A[Sta]-OH)
inactive: Potency [1] | Potency [13] | Potency [2] | Potency [3] | Potency [17] | Potency [5] | Potency [8] | Potency [18] | Potency [9] | Potency [15] | Potency [12] | Potency [19]

Oc1ccc2ccccc2c1SSc1c(O)ccc2ccccc12
active: Potency [1] 23.5 µM | Potency [2] 20.9 µM | Potency [3] 18.7 µM | Potency [17] 14.8 µM | Potency [4] 5.9 µM | Potency [5] 7.43 µM | Potency [14] 11.8 µM | Potency [6] 8.33 µM | Potency [20] 18.7 µM | Potency [8] 20.9 µM | Potency [18] 9.35 µM | Potency [9] 9.35 µM | Potency [10] 20.9 µM | Potency [11] 8.33 µM | Potency [12] 20.9 µM | Potency [16] 14.8 µM | Potency [19] 14.8 µM

COC(=O)C1=C(C)NC(C)=C(C(=O)OC(C)C)C1c1cccc2nonc12 (centres undefined)
active: Potency [4] 26.4 µM | Potency [14] 3.32 µM | Potency [6] 5.26 µM | Potency [7] 18.7 µM | Potency [18] 20.9 µM | Potency [10] 5.9 µM | Potency [11] 2.64 µM | Potency [16] 2.35 µM
inactive: Potency [1] | Potency [13] | Potency [17] | Potency [20] | Potency [8] | Potency [9] | Potency [12] | Potency [19]

Nc1cc(C(Cl)=C(Cl)Cl)c(S(N)(=O)=O)cc1S(N)(=O)=O
active: Potency [16] 0.059 µM
inactive: Potency [1] | Potency [13] | Potency [2] | Potency [17] | Potency [4] | Potency [14] | Potency [6] | Potency [8] | Potency [9] | Potency [15] | Potency [11] | Potency [12] | Potency [19]

COc1cc2c(cc1OC)C1CC(=O)C(CC(C)C)CN1CC2 (centres undefined)
active: Potency [10] 20.9 µM
inactive: Potency [1] | Potency [13] | Potency [2] | Potency [17] | Potency [14] | Potency [6] | Potency [20] | Potency [18] | Potency [9] | Potency [11] | Potency [12] | Potency [19]

CCCCC(CC)COC(=O)C(C#N)=C(c1ccccc1)c1ccccc1 (centres undefined)
active: viability (% of DMSO) [13] 94.7% | Potency [4] 9.35 µM
inactive: Potency [1] | Potency [2] | Potency [3] | Potency [17] | Potency [5] | Potency [14] | Potency [6] | Potency [8] | Potency [18] | Potency [9] | Potency [15] | Potency [11] | Potency [12] | Potency [19]

Nc1nc(N)c(N=O)c(OCC2CCCCC2)n1
active: Potency [1] 6.62 µM | Potency [13] 2.64 µM | Potency [3] 9.35 µM | Potency [4] 5.26 µM | Potency [5] 16.6 µM | Potency [6] 5.9 µM | Potency [7] 13.2 µM | Potency [8] 4.69 µM | Potency [18] 4.69 µM | Potency [9] 13.2 µM | Potency [15] 5.26 µM | Potency [11] 5.26 µM | Potency [16] 13.2 µM | Potency [19] 14.8 µM

C[Se]CCC(N)C(=O)O (centres undefined)
active: Potency [10] 0.855 µM
inactive: Potency [1] | Potency [13] | Potency [3] | Potency [17] | Potency [14] | Potency [6] | Potency [7] | Potency [8] | Potency [15] | Potency [11] | Potency [12] | Potency [16]

O=Nc1c(-c2c(O)[nH]c3cc(Br)ccc23)[nH]c2ccccc12
active: Potency [1] 5.26 µM | Potency [2] 4.69 µM | Potency [3] 5.26 µM | Potency [17] 1.32 µM | Potency [4] 0.526 µM | Potency [5] 18.7 µM | Potency [14] 10.5 µM | Potency [6] 5.26 µM | Potency [7] 16.6 µM | Potency [8] 1.18 µM | Potency [18] 5.9 µM | Potency [9] 18.7 µM | Potency [10] 20.9 µM | Potency [15] 16.6 µM | Potency [12] 26.4 µM | Potency [16] 11.8 µM | Potency [19] 16.6 µM
